# Results published in PubChem BioAssay (Tox21).
# Results filed as inconclusive are left out. Unmarked numbers belong to inactive results. Calls of active or inactive are those of the source. Calls follow the shape of the dose curve; as a rule, active = well fitted inhibition curve with a large enough effect in the repeat runs; inconclusive = weak or mixed curves, or effect the other way; inactive = no such curve, though single readings can be large or run the other way.
# Molecular target: Androgen receptor (Homo sapiens) (UniProt P10275)
# Sequence (P10275 whole entry, looked up): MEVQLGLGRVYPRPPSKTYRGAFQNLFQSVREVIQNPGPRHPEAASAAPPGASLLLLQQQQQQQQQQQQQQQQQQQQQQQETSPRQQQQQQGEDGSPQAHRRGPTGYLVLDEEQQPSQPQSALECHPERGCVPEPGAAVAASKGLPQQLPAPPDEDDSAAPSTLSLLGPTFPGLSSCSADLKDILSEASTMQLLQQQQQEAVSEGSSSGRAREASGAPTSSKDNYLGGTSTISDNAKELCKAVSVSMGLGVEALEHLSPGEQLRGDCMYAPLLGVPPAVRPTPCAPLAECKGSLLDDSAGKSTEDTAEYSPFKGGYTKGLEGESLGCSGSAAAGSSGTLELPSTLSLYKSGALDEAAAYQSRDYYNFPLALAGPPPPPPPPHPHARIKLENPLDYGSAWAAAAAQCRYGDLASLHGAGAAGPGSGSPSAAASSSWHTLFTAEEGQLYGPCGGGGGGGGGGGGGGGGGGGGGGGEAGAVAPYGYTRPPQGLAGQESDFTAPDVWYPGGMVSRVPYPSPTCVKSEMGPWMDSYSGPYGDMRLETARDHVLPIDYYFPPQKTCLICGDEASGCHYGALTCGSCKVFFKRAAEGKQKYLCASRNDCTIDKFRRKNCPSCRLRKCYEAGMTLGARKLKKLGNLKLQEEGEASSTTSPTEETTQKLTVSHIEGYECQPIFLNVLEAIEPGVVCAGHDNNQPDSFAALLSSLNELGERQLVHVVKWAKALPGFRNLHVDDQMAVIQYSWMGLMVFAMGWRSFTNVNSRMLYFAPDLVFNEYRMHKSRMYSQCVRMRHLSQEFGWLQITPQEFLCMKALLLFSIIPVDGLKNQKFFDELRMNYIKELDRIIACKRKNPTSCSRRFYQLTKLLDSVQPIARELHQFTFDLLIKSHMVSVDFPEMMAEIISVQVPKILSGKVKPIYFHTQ
# Assay: qHTS assay to identify small molecule antagonists of the androgen receptor (AR) signaling pathway using the MDA cell line (AID 743042; also: nearly all actives have a fitted effect of over 55% in size)
# Conditions: MDA-kb2 AR-luc, MMTV luciferase, R1881 antagonist, 16 h; series mostly up to 70.3 µM; activity change, negative = inhibition: at the top concentration
# Excerpt: U.S. Tox21 Program National Center for Advancing Translational Sciences [NCATS] NIH Chemical Genomics Center [NCGC] U.S. Environmental Protection Agency [EPA] National Institutes of Environmental Health Sciences [NIEHS] National Toxicology Program [NTP] U.S. Food and Drug Administration [FDA] Tox21 Assay Overview: Androgen receptor (AR), a nuclear hormone receptor, plays a critical role in AR-dependent prostate cancer and other androgen related diseases. Endocrine disrupting chemicals (EDCs) and their interactions with steroid hormone receptors like AR may cause disruption of normal endocrine function as well as interfere with metabolic homeostasis, reproduction, developmental and behavioral functions. To identify the compounds that inhibit AR signaling, MDA-kb2 AR-luc cell line (from ATCC, deposited by Wilson et al.) was used to screen the Tox21 10K compound library. MDA-kb2 AR-luc cell line is human breast carcinoma cell line that was stably transfected with a luciferase reporter gene under control of the MMTV promoter containing response elements for both androgen receptor (AR) and glucocorticoid receptor (GR).
# Tox21 Assay Protocol Summary: MDA-kb2 cells were dispensed at 3,000 cells/4 uL/well of culture medium into white wall/solid-bottom 1536-well plates using a Multidrop Combi (ThermoFisher Scientific, Waltham, MA) dispenser. After the assay plates were incubated at a 37C and 0% CO2 for 5 hr, 23 nL of compounds dissolved in DMSO, positive controls or DMSO only was transferred to the assay plate by a Pintool station (Kalypsys, San Diego, CA), followed by addition of 1 uL of agonist (R1881) in culture medium using a Bioraptr Flying Reagent Dispenser (FRD) workstation (Beckman Coulter, Indianapolis, IN, USA). The plates were incubated at a 37C and 0% CO2 for 16 h. After 15.5 h incubation, 1uL of CellTiter-Fluor reagent (Promega, Madison, WI) was added using a Bioraptr FRD to each plate for measuring cytotoxicity. The fluorescence intensity was quantified on a ViewLux plate reader (PerkinElmer, Shelton, CT) following 30 min incubation at 37C and 0% CO2. For measuring luciferase reporter gene activity, 4 uL of ONE-Glo reagent (Promega) was added to each plate using a Bioraptr FRD and luminescence was quantified on a ViewLux (PerkinElmer) plate reader after 30 min incubation at room temperature.
# % is scaled to controls: 0 for no effect and ±100 for the full control effect.
SMILES,"activity change, negative = inhibition",outcome
CCCCCC(C)N (stereo not given),14.9%,
CCOC(=O)COc1cc(-n2ncc(C(F)(F)F)c(C)c2=O)c(F)cc1Cl,5.93%,
CC1CCC(CO)CC1 (stereo not given),-8.9% [at 95 µM],
CC(=O)N[C@H]1[C@H]([C@H](O)[C@H](O)CO)OC(C(=O)O)=C[C@@H]1N=C(N)N,3.04%,
CC1=NN(c2cccc(S(=O)(=O)O)c2)C(=O)C1,-12.7%,
CC(C)(C)c1ccc(-c2ccc(C(C)(C)C)cc2)cc1,10.3%,
CCCOC(=O)CC,0.11%,
Cc1ccc(-c2ncc(Cl)cc2-c2ccc(S(C)(=O)=O)cc2)cn1,4.1%,
CCCCCCCCCC[N+](C)(C)[O-],-13.5%,
CCCCOCCOC(=O)COc1cc(Cl)c(Cl)cc1Cl,9.32%,
O=S(=O)(O)c1cc(O)c(O)c(S(=O)(=O)O)c1,14.1%,
COC(=O)C1=C(C)NC(C)=C(C(=O)OC(C)C)C1c1cccc2nonc12 (stereo not given),5.27% [at 32.5 µM],
Nc1c2c(nc3c1CCC3)CCCC2,5.71%,
O=C(O)CCSCCC(=O)O,0.193%,
CC(C)C1CCC(O)CC1 (stereo not given),-6.07%,
Cc1ccc(C(=O)c2ccc(CC(=O)O)n2C)cc1,4.95% [at 32.5 µM],
CCCCCCCC1CCCC1=O (stereo not given),0.857%,
CC[N+](CC)(CC)CCOc1cccc(OCC[N+](CC)(CC)CC)c1OCC[N+](CC)(CC)CC,-3.36%,

SMILES,"activity change, negative = inhibition",outcome
CC(=O)O[C@@]12CO[C@@H]1C[C@H](O)[C@@]1(C)C(=O)[C@H](O)C3=C(C)[C@@H](OC(=O)[C@H](O)[C@@H](NC(=O)OC(C)(C)C)c4ccccc4)C[C@@](O)([C@@H](OC(=O)c4ccccc4)[C@H]21)C3(C)C,,inactive
CC(C)NNC(=O)c1ccncc1,15.4%,
CC1(C)OC[C@@H](COC(=O)CCc2ccc(OC[C@@H](O)CNCCNC(=O)N3CCOCC3)cc2)O1,,inactive
Cc1ccc(C(=O)c2ccccc2)cc1,-6.62%,
CO[C@@]1(NC(=O)CSC[C@@H](N)C(=O)O)C(=O)N2C(C(=O)O)=C(CSc3nnnn3C)CS[C@@H]21,10.6%,
CCCCS(=O)(=O)N[C@@H](Cc1ccc(OCCCCC2CCNCC2)cc1)C(=O)O,4.43%,
CC(=O)N1C[C@H](O)C[C@H]1C(=O)O,-28%,
NS(=O)(=O)Cc1noc2ccccc12,8.98%,
Cc1nc2ccc(CN(C)c3ccc(C(=O)N[C@@H](CCC(=O)O)C(=O)O)s3)cc2c(=O)[nH]1,,inactive
CCN(Cc1ccccc1)c1ccccc1,-17.7%,
C=C[Si](OC(C)=O)(OC(C)=O)OC(C)=O,-23.6%,
COCCOC[C@H](CC1(C(=O)NC2CCC(C(=O)O)CC2)CCCC1)C(=O)Oc1ccc2c(c1)CCC2 (stereo not given in full),-20.7%,
C[C@@H]1C[C@H]2[C@@H]3C[C@H](F)C4=CC(=O)C(Cl)=C[C@]4(C)[C@@]3(F)[C@@H](O)C[C@]2(C)[C@@]1(O)C(=O)CO,230%,
O=C(O)Cc1csc(-c2ccc(Cl)cc2)n1,7.67%,
O=S(=O)(O)c1cccc(S(=O)(=O)O)c1,-6.43%,
CNC(=O)Nc1ccc(Cl)c(Cl)c1,-15.4%,
COC(=O)Nc1ccc(Cl)c(Cl)c1,-10.9%,
